Experimental data published in PubChem BioAssay.
The source made the active and inactive calls.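 Rule for the calls: active = hit in primary screen, with calcium signal over 5 SD above buffer well mean in both duplicates; inactive = the rest.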

Test: nonspecific calcium rise without TRPC4 – cell-based, HEK293 mu-opioid receptor line, counter-screen for TRPC4 activator project, confirmation (AID 449723);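 note: counter screen cells carry the mu-opioid receptor alone and lack TRPC4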
Details: HEK293 mu-opioid cells, Fluo-4 calcium fluorescence, at 10 µM

Row | Structure (SMILES) | outcome
1 | CCN1CCN(c2ccc(S(=O)(=O)N3CCCCC3)cc2NC(=O)c2cccc(OC(F)F)c2)CC1 | inactive
2 | Fc1ccc(CN2C3=NCCCN3c3ccccc32)cc1 | inactive
3 | COc1ccc(-n2cc(CNCc3cnc4ccccn34)c(-c3cccc(F)c3)n2)cc1 | inactive
4 | N=c1c(C(=O)NCc2ccc(F)cc2)cc2c(=O)n3ccccc3nc2n1Cc1ccco1 | inactive
5 | O=C1CC2(CCN(S(=O)(=O)c3ccccc3F)CC2)Oc2ccccc21 | inactive
6 | O=C1Cc2ccccc2Sc2c(OCCN3CCCCC3)cccc21 | inactive
7 | C/C(CC(=O)NCc1ccc(Cl)cc1)=N\NC(=O)COc1ccc(C)cc1Br | inactive
8 | CCCCNc1c(-c2ccc(SC(C)CC)c(OC)c2)nc2ccc(C)cn12 (configuration not stated) | inactive
9 | CCOC(=O)C1NN=C(C(=O)c2ccccc2)C1c1ccc(Cl)cc1 (configuration not stated) | inactive
10 | O=[N+]([O-])c1ccc(N2CCN(CCOc3nonc3-c3ccccc3)CC2)c(Cl)c1 | inactive
11 | COc1ccc(-c2cc(C(=O)N3CC(C)CC(C)C3)c3ccccc3n2)cc1 (configuration not stated) | inactive
12 | COC(=O)c1cc(N2CCN(C)CC2)nc2ccccc12 | inactive
13 | COc1cc(C2c3c(-c4ccccc4)n[nH]c3C(=O)N2c2ccccc2)ccc1O (configuration not stated) | inactive
14 | O=C(c1ccccc1)c1coc2ccc(O)c(CN3CCOCC3)c12 | inactive
15 | CN(C)S(=O)(=O)c1cccc(COC(=O)c2ccc(Cl)cc2O)c1 | inactive
16 | CCOC(=O)C1=C(C)N(c2ccccc2)C(=O)NC1c1cccc([N+](=O)[O-])c1 (configuration not stated) | inactive
17 | Cc1cc(=O)oc2cc(NC(=S)NCc3ccccn3)ccc12 | inactive
